PolyA inh: blocks polyadenylation in yeast reporter cells; S. cerevisiae SKY197-pL101 polyadenylation reporter, beta-gal luminescence; efflux-impaired pdr1/pdr3 knockout yeast; score 100 = 6 SD above DMSO; activity score, % at 12 µM; 300,000 compounds, 0.02% hits; AID 1875;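 active = lowest replicate activity score at least 50, where 100 means six control SD above control mean; inconclusive = lowest score under 50 but half or more replicates reach 50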;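 note: yeast exposed to compound for 9 h at 30 °C; higher score means more reporter readthrough which indicates perturbed polyadenylation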
CR mimetic SO: caloric restriction mimetics inhibiting age-related superoxide in yeast; S. cerevisiae aged cells, superoxide DHE fluorescence; hits give low values; superoxide response (% of plate mean), % at 10 µM; 330,000 compounds, 0.18% hits; AID 2690;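 active = superoxide response under a set limit, about three screen SD below normal, cut at about 65% in these data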;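 note: yeast aged for seven days with compound at 30 °C before DHE staining; 100% = average MFI of all compound-treated wells on the plate with controls excluded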
Platelet DG rel: modulates dense granule release in human platelets. human platelet-rich plasma, SFLLRN dense granule ATP release, luminescence. inhibition, %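 (compounds screened at 7.5 µM in platelet-rich plasma)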. 300,000 compounds, 0.22% hits. AID 1663;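 active = mean replicate score, as percent of positive control, at or above 50; inconclusive = mean below 50 but at least one replicate at or above 50; inactive = mean and every replicate below 50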
SKKanGAS inh: SKKanGAS growth inhibition. S. pyogenes SKKanGAS, kanamycin growth, BacTiter-Glo, 6 h. inhibition, % at 7.5 µM. 300,000 compounds, 1.3% hits. AID 1662;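 active = mean replicate score, as percent of positive control median, at least 50; inconclusive = mean below 50 but one replicate at or above 50; inactive = mean and every replicate below 50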;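 note: strain carries kanamycin resistance gene driven by streptokinase promoter and grows in 40 µg/ml kanamycin; loss of luminescence reflects streptokinase promoter inhibition or plain growth inhibition; 0% = median of DMSO wells and 100% = positive control at its reference dose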
Calb FLC: C. albicans growth modulation with fluconazole | C. albicans CaCi-2 (fluconazole-resistant clinical isolate) + fluconazole, Alamar Blue growth, 48 h | growth inhibition, % (test concentration not listed) | 300,000 compounds, 0.57% hits;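 active = growth inhibition above about 58% in most replicates, limit read from the data, passing the limit was not always enough; inconclusive = exactly half the replicates above a set limit; inactive = most replicates below a set limit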;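 note: all wells also contain fluconazole at 8 µg/ml as a sub-toxic cotreatment; 0% = median of DMSO wells and 100% = median of geldanamycin control wells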
* = called active by the depositor; ? = inconclusive; nt = no result given. Compounds with a hit are over-represented: about 2% of the library has one in this group of screens.

SMILES	PolyA inh	CR mimetic SO	Platelet DG rel	SKKanGAS inh	Calb FLC
C=CCn1c(O)c(N=NC(=O)OCC)c2ccccc21	-7	98	4	-17	6
Oc1cccc(-c2nc3ccc4ccccc4c3c3c2CCC3)c1	-12	90	3	63*	32
O=[N+]([O-])c1cc(C(F)(F)F)cc([N+](=O)[O-])c1NCCNC(=S)Nc1ccc(Cl)c(Cl)c1	-4	106	2	102*	0
O=C(NNC(=S)NC(=O)c1ccccc1[N+](=O)[O-])c1ccccc1[N+](=O)[O-]	-21	124	11	-2	4
CC(C)(C)c1cc(C(=O)NNc2ccc(OC(F)(F)F)cc2)n(Cc2ccccc2)n1	-2	94	2	11	81*
Cc1ccc(S(=O)(=O)Nc2ccccc2C(=O)Nc2nc(-c3ccc(F)cc3)cs2)cc1	-30	91	-11	106*	-2
COc1cccc(-c2cc(C(F)(F)F)nc(N3CCCCC3)n2)c1	9	111	-1	57*	29
CCOc1ccccc1NCc1cc(=O)oc2cc(C)c(O)cc12	5	99	9	-5	40
Cc1ccc(S(=O)(=O)NCC(C)NC(=O)CN2CCOCC2)cc1 (stereo unspecified)	-7	100	-1	-1	-1
COc1ccc(/C=N\Nc2ccccn2)c(OC)c1	-8	97	8	-3	-10
Cc1ccc(NC(=O)c2cc3ccccc3oc2=N)cc1	31	105	7	11	nt
Cc1cccc(C(=O)NC(=S)NNC(=O)COc2ccc(Cl)cc2)c1	-15	nt	13	62*	?
O=C1CCCc2nc(N3CCN(C(=O)c4ccco4)CC3)ncc21	-8	113	-7	6	0
CCOC(=O)c1ccc(NC(=S)Nc2cccc(N)n2)cc1	-18	95	-2	58*	-5
O=C(CCc1ccccc1)NC(c1cccs1)c1cc(Cl)c2cccnc2c1O (stereo unspecified)	-5	nt	5	67*	?
O=C(NCc1ccc(F)cc1)C(c1ccccc1)c1ccccc1	-13	101	-14	17	-2
COc1ccc(C(=O)NNC(=O)c2ccc(S(=O)(=O)N3CCOCC3)cc2)cc1	14	88	-12	1	-1
CCCCC(=O)NC(=S)NNC(=O)c1ccc(OC)cc1	8	111	7	86*	2
O=C(NC(=S)N1CCN(c2ccc(Cl)cc2[N+](=O)[O-])CC1)c1cccs1	-12	81	-13	71*	31
COc1ccc(O)c(/C=N/NC(=O)c2ccc(CSc3nc(C)cc(C)n3)cc2)c1	6	104	-5	16	119*
COc1ccc(C(=O)Cn2nc(CNc3ccc(Br)cc3)[n+]3c2CCCCC3)cc1	-6	116	-1	7	1
Oc1[nH]c2ccccc2c1N=NC(=S)N1CCOCC1	3	111	-1	77*	-10
CSc1ncc(C(=O)Nc2ccc(Br)cn2)c(C)n1	13	98	0	5	9
CCOC(=O)N1CCC(NC(=O)CC2C(=O)NCCN2Cc2ccccc2F)CC1 (stereo unspecified)	3	92	1	2	-5
CCCNC(=O)c1ccc(N2CCC3(CC2)CC(c2cccc(Br)c2)=NO3)c(NC(=O)c2cccc(C)c2)c1	1	nt	7	24	9
SMILES	PolyA inh	CR mimetic SO	Platelet DG rel	SKKanGAS inh	Calb FLC
O=C(CSc1nnc(CNC(=O)c2ccc(F)cc2)o1)NCc1ccccc1Cl	11	96	9	51*	-2
CC(=O)NC(c1ccccc1)c1cc([N+](=O)[O-])c2cccnc2c1O (stereo unspecified)	-20	84	3	34	6
S=C(Nc1ccccc1)Nc1nc2ccccc2n1CCOc1ccccc1	-11	125	-2	42	94*
C/C(=N\NC(=O)COc1ccc(C(C)(C)C)cc1)c1cc2ccccc2o1	-3	73	3	19	6
O=C(O)c1ccccc1Nc1cc(Cl)c2nonc2c1[N+](=O)[O-]	7	113	-1	7	26
CCCCOC(=O)CSc1nc(N)c(C#N)c(-c2ccc(OCC)cc2)c1C#N	6	121	9	-2	9
Cn1cccc1-c1cc(C(=O)N2CCc3c([nH]c4ccccc34)C2c2ccccn2)[nH]n1 (stereo unspecified)	12	110	1	22	98*
CNC(=O)CC1C(=O)N(c2ccc(Cl)cc2)C(=S)N1NC(=O)c1cccc(F)c1 (stereo unspecified)	-2	116	2	7	2
Cn1cc(CCC(=O)NCCCc2ccccc2)c2ccccc21	5	97	-8	-3	-10
C/C(=N/NC(=O)CNC(=O)c1ccccn1)c1ccccc1	1	86	3	9	35
CN(C)c1ccc(/C=N/NC(=O)c2ccnn2C)cc1	0	86	73*	9	-4
O=C(NC1CCN(C(=S)Nc2ccccc2)CC1)C1CCCCC1	23	95	0	-7	-3
Clc1ccc(/C=N/NC(=Nc2ccccc2)c2ccccn2)c(Cl)c1	-1	100	13	52*	?
CC(C)c1ccc(NC(=O)c2cc(S(=O)(=O)NCC3COc4ccccc4O3)ccc2F)cc1 (stereo unspecified)	15	117	-7	69*	-3
COc1ccc(CN2C(=O)c3ccccc3C(/C=N/OCc3ccc(Cl)cc3)C2=O)cc1 (stereo unspecified)	-10	104	-14	97*	0
Oc1ccc(/C=N/Nc2ccnc3cc(Cl)ccc23)c(O)c1O	-5	105	7	8	5
Cc1cc(-c2n[nH]c(=S)n2/N=C/c2ccc(Br)s2)n[nH]1	16	121	19	9	18
Cc1ccccc1Nc1nc(N)c2ccccc2n1	14	98	58*	18	7
Nc1nc(SCC(=O)Nc2ccc([N+](=O)[O-])cc2)[nH]c(=O)c1NC(=O)c1ccc(Br)cc1	-2	107	21	7	4
CC(=O)NC1=NN(C(C)=O)C(c2ccc(F)cc2)S1 (stereo unspecified)	29	100	1	-2	-27
c1ccc(-c2noc(-c3ccccc3-c3ccccc3)n2)cc1	-30	109	-2	75*	1
O=C(O)c1cn(C2CC2)c2cc(N3CCN(S(=O)(=O)c4ccc5c(c4)OCCO5)CC3)c(F)cc2c1=O	-16	100	-2	121*	-29
CCC1CCCCN1S(=O)(=O)c1ccc(C(=O)Nc2nnc(C3=COCCO3)o2)cc1 (stereo unspecified)	-1	102	-8	79*	-5
CC(C)(C)c1cc(C(=O)NNc2cccc(Cl)c2)n(Cc2ccccc2)n1	-4	87	2	32	-6
CC(C)C(OC(=O)CN1C(=O)c2ccccc2C1=O)C(=O)NC1CCCCC1 (stereo unspecified)	2	109	-34	0	1
CCc1ccc(C(=O)COC(=O)CNC(=O)c2ccco2)cc1	-2	97	51*	-7	-4
Cc1ccc(CC(=O)Nc2nnc(-c3ccc(F)cc3)o2)c(C)c1	5	95	-1	5	-3
CCOC(=O)C(=CNc1cc(C(F)(F)F)ccc1N1CCOCC1)C(=O)OCC	-7	93	1	3	-6
O=C(O)CCn1cc(/C=C/C(=O)c2ccc(Cl)cc2)c(-c2ccc(Br)cc2)n1	nt	100	nt	nt	nt

Source: PubChem BioAssay (several laboratories)
